Hit rate of the full screen: of about 220,000 compounds, about 930 (0.42%) were called active. Cut-off read from the data, not from the text of the source: active = inhibition above about 50%; inactive = the rest. The sample as a whole holds a higher share of actives than the screen did.
Each molecule was assayed against Glycoprotein 42 (Epstein-Barr virus (strain AG876)) (UniProt Q1HVG2) (assay: EBV glycoprotein 42 binding blockers – biochemical, uHTS, fluorescence polarization, primary screen (AID 1085)). Details: Fluorescence polarization binding assay, mP read-out; active compounds read high; tested at 21.74 µM.
Sequence of Glycoprotein 42 (Epstein-Barr virus (strain AG876)) (Q1HVG2 whole entry, looked up): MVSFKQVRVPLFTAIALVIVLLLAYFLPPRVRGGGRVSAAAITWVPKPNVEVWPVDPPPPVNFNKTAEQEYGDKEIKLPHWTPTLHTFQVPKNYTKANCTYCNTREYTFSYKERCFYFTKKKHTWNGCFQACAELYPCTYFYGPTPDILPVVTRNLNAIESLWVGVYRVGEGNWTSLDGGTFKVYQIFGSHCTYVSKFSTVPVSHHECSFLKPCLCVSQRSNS

Row | Compound | inhibition
1 | CN(C)CC1Oc2ccccc2OC1(O)c1ccccc1 (stereo not given) | -12% (inactive)
2 | O=c1[nH]c(=O)n(CCc2ccccc2)c(O)c1/C=N/N1CCOCC1 | -16.8% (inactive)
3 | O=C1NC(=O)N(c2ccccc2)C(=O)/C1=C/c1ccc([N+](=O)[O-])s1 | -9.65% (inactive)
4 | Cc1cccc(N2C(=O)NC(=O)/C(=C\c3cnn(-c4ccccc4)c3)C2=O)c1 | -3.6% (inactive)
5 | O=C1NC(=O)N(c2ccc(F)cc2)C(=O)/C1=C/c1ccc2c(c1)CCCN2Cc1ccccc1 | 187% (active)
